Experimental findings from PubChem BioAssay (NCATS) are described below.

The structures appear in SMILES notation. Results filed as inconclusive are left out. Where a call stands in place of a potency, no number is given. The source made the active and inactive calls. Calls come from the whole dose curve; as a rule, active = well fitted curve in the direction sought with a large enough effect; inconclusive = small, poorly fitted or top-dose-only effect, or another doubt; inactive = no such curve, though single readings can be large; an effect the other way counts as inactive or inconclusive.

Sequence of Alpha-galactosidase (Coffea arabica) (Q42656 whole entry, looked up): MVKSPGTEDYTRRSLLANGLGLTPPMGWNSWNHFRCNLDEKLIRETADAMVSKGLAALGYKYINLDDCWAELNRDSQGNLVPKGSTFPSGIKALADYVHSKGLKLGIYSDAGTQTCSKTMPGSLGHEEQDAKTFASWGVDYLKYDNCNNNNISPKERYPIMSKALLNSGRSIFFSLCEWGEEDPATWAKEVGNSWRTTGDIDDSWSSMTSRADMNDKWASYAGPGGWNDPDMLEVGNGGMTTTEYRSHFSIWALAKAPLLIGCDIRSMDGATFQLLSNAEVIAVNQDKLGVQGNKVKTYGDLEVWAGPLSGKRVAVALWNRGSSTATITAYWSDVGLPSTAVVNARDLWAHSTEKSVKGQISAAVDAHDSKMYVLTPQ

For one test, the target named is Alpha-galactosidase (Coffea arabica) (UniProt Q42656). As to the kind of experiment: Counterscreen for Glucocerebrosidase Inhibitors: qHTS Assay for Coffee Bean alpha-Galactosidase at pH 4.5 (AID 957). Particulars: purified coffee bean alpha-galactosidase, fluorogenic substrate; series mostly up to 76.9 µM. In outline:
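Enzyme is added first (2 nM final), then compounds titrated from 0.7 nM to 77 uM, then 80 uM 4-methylumbelliferyl alpha-D-galactopyranoside; after 20 min at room temperature a pH 10 NaOH/glycine stop precedes fluorescence reading at 365/440 nm.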
`CC1=C(/C=C/C(C)=C/C=C/C(C)=C/C(=O)Nc2ccc(O)cc2)C(C)(C)CCC1`: the call was inactive. Consider `CCCC(CCC)C(=O)O`, for which the outcome was inactive. Still for that read-out and setting: in the case of `COC(=O)[C@H]1[C@H]2C[C@@H]3c4[nH]c5cc(OC)ccc5c4CCN3C[C@H]2C[C@@H](OC(=O)c2cc(OC)c(OC)c(OC)c2)[C@@H]1OC` it was “inactive”. For `CC1=NS(=O)(=O)c2cc(Cl)ccc2N1`, the outcome was inactive. On the same count and under the same terms, in the case of `CC(C)(C)NC(=O)[C@H]1CC[C@H]2[C@@H]3CC[C@H]4NC(=O)C=C[C@]4(C)[C@H]3CC[C@]12C` it was “inactive”. As to `NS(=O)(=O)c1cc2c(cc1Cl)NC=NS2(=O)=O`, the result was inactive. Still for that read-out and setting: in the case of `O=C1NC(=O)C(c2ccccc2)(c2ccccc2)N1` it was “inactive”; in that of `CN(C)CCC=C1c2ccccc2CCc2ccccc21`, “inactive”; in that of `N=c1nc(N2CCCCC2)cc(N)n1O`, “inactive”. As to `CCCNC(=O)NS(=O)(=O)c1ccc(Cl)cc1`, the compound was called inactive. The same measure, in the same setting: in the case of `CCOC(=O)c1ncn2c1CN(C)C(=O)c1cc(F)ccc1-2` it was “inactive”. Still for that read-out and setting: the result for `Clc1ccc(C(c2ccccc2Cl)C(Cl)Cl)cc1` (centres undefined) reads “inactive”; that for `CN/C(=C\[N+](=O)[O-])NCCSCc1ccc(CN(C)C)o1`, “inactive”; that for `Nc1nnc(-c2cccc(Cl)c2Cl)c(N)n1`, “inactive”. On to `CC(=O)N[C@@H](CS)C(=O)O`, for which the result was inactive.

For the compound `CCCCc1oc2ccccc2c1C(=O)c1cc(I)c(OCCN(CC)CC)c(I)c1`, the compound was called inactive. Consider `CN1CCN(CCCN2c3ccccc3Sc3ccc(C(F)(F)F)cc32)CC1`, for which the compound was classed as inactive. On the same count and under the same terms, in the case of `CCOC(=O)N1CCC(=C2c3ccc(Cl)cc3CCc3cccnc32)CC1` it was “inactive”; in that of `O=c1c(O)c(-c2ccc(O)c(O)c2)oc2cc(O)cc(O)c12`, “inactive”; in that of `NNCCc1ccccc1`, “inactive”. Turning to `O=C(C1CCCCC1)N1CC(=O)N2CCc3ccccc3C2C1` (centres undefined), the outcome was inactive. Take `Nc1nc2c(ncn2COCCO)c(=O)[nH]1`: the compound was called inactive.

Take `CC(=O)Nc1nnc(S(N)(=O)=O)s1`: the call was inactive. Same read-out and setting: in the case of `COc1cc(Cc2cnc(N)nc2N)cc(OC)c1OC` it was “inactive”; in that of `COc1ccc(Cc2nccc3cc(OC)c(OC)cc23)cc1OC`, “inactive”. Take `Cc1[nH]c(=O)c(C#N)cc1-c1ccncc1`: the compound was classed as inactive. Regarding `CN(C)CCCN1c2ccccc2CCc2ccc(Cl)cc21`, the compound was called inactive.

Turning to `CC/C(=C(\c1ccccc1)c1ccc(OCCN(C)C)cc1)c1ccccc1`, the outcome was inactive.

Tested on in a further test: not listed separately
Nature of the test: MultiTox-Fluor Cytotoxicity Assay - LYMP1-002 - Dead Cells (AID 960). Note: potency is the fitted concentration of half-maximal effect; nearly all actives have a fitted effect of over 60% in size. Conditions: LYMP1-002 lymphoblastoid cells, dead-cell protease fluorescence; series mostly up to 46.1 µM. In outline: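 Cells were plated, rested 5 hr, then treated with compound dilution series for 16 hr at 37 C. After adding substrate reagent and 60 min at room temperature, dead-cell protease fluorescence gave concentration-response curves fitted by the Hill equation.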
In the case of `CN(C)CCC=C1c2ccccc2CCc2ccccc21`, the Potency was 25.1 µM (active). Still for that read-out and setting: the result for `Cc1c(O)cccc1C(=O)N[C@@H](CSc1ccccc1)[C@H](O)CN1C[C@H]2CCCC[C@H]2C[C@H]1C(=O)NC(C)(C)C` reads 31.6 µM (active); that for `CC(C)C(=O)Nc1ccc([N+](=O)[O-])c(C(F)(F)F)c1`, 15.8 µM (active).

Tested on in another test: not listed separately
As to the kind of experiment: MultiTox-Fluor Cytotoxicity Assay - LYMP1-003 - Dead Cells (AID 961).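 Note: potency is the fitted concentration of half-maximal effect; cells exposed to compound for 16 h at 37 °C; nearly all actives have a fitted effect of over 70% in size.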 Conditions: LYMP1-003 lymphoblastoid cells, dead-cell protease fluorescence; series mostly up to 92.2 µM. The method, boiled down:
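Acute toxicity is scored as increased dead-cell protease activity in human lymphoblastoid LYMP1-003 cells after 16 h compound exposure in complete culture medium. Activity is normalized to DMSO basal and 15 uM tetraoctylammonium bromide as full response.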
Regarding `CC1=C(/C=C/C(C)=C/C=C/C(C)=C/C(=O)Nc2ccc(O)cc2)C(C)(C)CCC1`, the Potency was 39.8 µM (active).

Take `COc1cc2c(c(OC)c1OC)-c1ccc(OC)c(=O)cc1[C@@H](NC(C)=O)CC2`: the Potency was 0.631 µM (active). `CC/C(=C(\c1ccccc1)c1ccc(OCCN(C)C)cc1)c1ccccc1`: the Potency was 39.8 µM (active).
